Measured values: PubChem BioAssay (NCATS)
Results filed as inconclusive are left out. A number with no mark means an inactive call. The source made the active and inactive calls. Calls come from the whole dose curve; as a rule, active = well fitted curve in the direction sought with a large enough effect; inconclusive = small, poorly fitted or top-dose-only effect, or another doubt; inactive = no such curve, though single readings can be large; an effect the other way counts as inactive or inconclusive.

test: qHTS to identify inhibitors of the type 1 interferon - major histocompatibility complex class I in skeletal muscle: primary screen against the NCATS Pharmaceutical Collection (AID 1347407); settings: human skeletal muscle cells, IFN-b-induced MHC-I HiBiT luminescence, 24 h; series mostly up to 45.9 µM; activity change, negative = inhibition: at the top concentration;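 note: luminescence of HiBiT knocked into endogenous HLA-B as interferon-induced MHC class I level; % is set by controls: 0 for no effect and ±100 for the full control effect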
In short: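 Compounds […] were added to CRISPR-engineered HLA-B-HiBiT C25cl48 human myoblasts with 4.0 ng/ml IFN-beta. After 24 hrs at 37 C, cells were lysed and HiBiT luminescence measured.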

Row | SMILES | activity change, negative = inhibition
1 | Cc1ccc(N)cc1O | -8.88% [at 92.2 µM]
2 | CCOCCOC(=O)/C=C/c1ccc(OC)cc1 | -2.6%
3 | O=C(O)c1c(O)c(-c2ccccc2)nc2ccccc12 | -9.09%
4 | Nc1ccccc1N | 0.973% [at 92.2 µM]
5 | O=C(O)c1ccccc1NCCc1ccccc1 | -5.48%

test: qHTS to identify inhibitors of the type 1 interferon - major histocompatibility complex class I in skeletal muscle: primary screen against the NCATS Mechanism Interrogation Plate v5.0 (MIPE) Libary (AID 1347411); settings: iHSKM cells + IFN-b, HiBiT-tagged MHC-I luminescence, 24 h; series mostly up to 45.8 µM; activity change, negative = inhibition: at the top concentration; note: nearly all actives have a fitted effect of over 65% in size; note: potency is the fitted concentration of half-maximal effect;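 for activity change, negative = inhibition: plate controls were vehicle for no effect and reference inhibitor for full effect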
In short: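 Seed engineered human myoblasts (HLA-B HiBit) in medium without dexamethasone containing 4 ng/ml IFN-beta; after 1 hr add compound titrations (top 46 uM final). Incubate 24 hrs at 37 C, lyse 10 min with HiBiT reagent, read luminescence.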

Row | SMILES | activity change, negative = inhibition | Potency
6 | Cc1c(F)cc(C(=O)NC2CC2)cc1-c1c(F)cn2c(C(C)(C)C)nnc2c1F | -4.73% | –
7 | C[C@H](Nc1ncnc2nc[nH]c12)c1cc2ccc(F)cc2nc1-c1ccccn1 | -23.4% | –
8 | CN1CCN(C2CCC(n3cc(-c4ccc(Oc5ccccc5)cc4)c4c(N)ncnc43)CC2)CC1 (configuration not stated) | – | 11.7 µM (active)
9 | CN[C@@H]1[C@H](O[C@H]2[C@H](O[C@@H]3[C@@H](O)[C@H](O)[C@@H](N=C(N)N)[C@H](O)[C@H]3N=C(N)N)O[C@@H](C)[C@]2(O)C=O)O[C@@H](CO)[C@H](O)[C@H]1O | -6.78% | –
10 | FC(F)(F)c1ccc(Nc2nc(-c3c(C(F)(F)F)nc4ccccn34)cs2)cc1 | – | 4.66 µM (active)
11 | CC[C@H](NC(=O)[C@H](CS(=O)(=O)CC1CC1)N[C@@H](c1ccc(F)cc1)C(F)(F)F)C(=O)C(=O)NC1CC1 | 51.6% | –
12 | C[C@H]1[C@H](O)O[C@@H]2O[C@@]3(C)CC[C@H]4[C@H](C)CC[C@@H]1[C@@]24OO3 | -16.5% | –
13 | COC(=O)N(C)c1c(N)nc(-c2nn(Cc3ccccc3F)c3ncccc23)nc1N | 5.77% | –
14 | COc1ccc(Cl)c(Nc2nc3ccccc3nc2NS(=O)(=O)c2cccc(NC(=O)C(C)(C)N)c2)c1 | -9.66% | –
15 | Cc1ccc(NC(=O)Nc2cc(C(F)(F)F)ccc2F)cc1Nc1ccc2c(c1)NC(=O)/C2=C\c1ccc[nH]1 | – | 23.4 µM (active)
16 | CCOCc1nc2c(N)nc3ccccc3c2n1CC(C)(C)O | -7.97% | –
17 | Cc1cc(O)c(-c2ccc([C@@H](C)CN(C)C)cc2)c2c1[nH]c(=O)c1sccc12 | – | 0.104 µM (active)
18 | CO[C@H]1C[C@@H]2CC[C@@H](C)[C@@](O)(O2)C(=O)C(=O)N2CCCC[C@H]2C(=O)O[C@H]([C@H](C)C[C@@H]2CC[C@@H](OP(C)(C)=O)[C@H](OC)C2)CC(=O)[C@H](C)/C=C(\C)[C@@H](O)[C@@H](OC)C(=O)[C@H](C)C[C@H](C)/C=C/C=C/C=C/1C | – | 18.6 µM (active)
19 | CS(=O)(=O)N1CCC(NC(=O)c2[nH]ncc2NC(=O)c2c(Cl)cccc2Cl)CC1 | – | 1.47 µM (active)
20 | CC(C)(C)C(=O)CN1C(=O)[C@H](NC(=O)Nc2cccc(C(=O)O)c2)CN(C2CCCCC2)c2ccccc21 | -7.01% | –
21 | Cc1[nH]nc(C(F)(F)F)c1Cc1sc2c(c1C(=O)N1C[C@](C)(O)CO1)c(=O)n(C)c(=O)n2C(C)C | -4.31% | –
22 | CCCCNc1ncc2c(-c3ccc(CN4CCN(C)CC4)cc3)cn(C3CCC(O)CC3)c2n1 (configuration not stated) | – | 9.3 µM (active)
23 | CNCc1ccc(-c2cc(-c3nc(-c4ccc(S(=O)(=O)C(C)C)cc4)cnc3N)on2)cc1 | -21.9% | –
24 | CC(C)c1c2cc(-c3ccnc(NC4CCC(NC5CCOCC5)CC4)n3)ccc2nn1C (configuration not stated) | – | 0.104 µM (active)
25 | CCOc1cc2ncc(C#N)c(Nc3ccc(F)c(Cl)c3)c2cc1NC(=O)/C=C/CN(C)C | – | 2.62 µM (active)
26 | O=C(O)c1ccc(CN2CCC(CN[C@@H]3C[C@H]3c3ccccc3)CC2)cc1 | 9.94% | –
27 | CCOc1cc(C(=O)N2CCC(N3CCN(C)CC3)CC2)ccc1Nc1ncc2c(n1)N(C1CCCC1)c1ccccc1C(=O)N2C | – | 23.4 µM (active)
28 | CC(C)c1cc(CNc2nc(Nc3cc(C4CC4)[nH]n3)cc(N3CCN(C)CC3)n2)on1 | – | 0.523 µM (active)
29 | CCN1CCN(Cc2ccc(NC(=O)Nc3ccc(Oc4cc(NC)ncn4)cc3)cc2C(F)(F)F)CC1 | – | 7.39 µM (active)
30 | CCCN1CCN(c2ccc(C(=O)NC3(C(=O)NCC#N)CCCCC3)cc2)CC1 | 2.97% | –
31 | COCCN1CCN(Cc2ccc(-c3n[nH]c4c3C(=O)c3c(NC(=O)NN5CCOCC5)cccc3-4)cc2)CC1 | – | 0.208 µM (active)
32 | COc1ccc(C(=O)C2CCN(CC(=O)N(Cc3nc4c(c(=O)[nH]3)COCC4)CC3CC3)CC2)cc1 | -9.13% | –
